The values that follow come from ChEMBL document CHEMBL3988442, “University of Dundee, Small-Polar-MMV Screening Library” (2021).

Common to all, as to set-up: scale not given: direction of the effect not stated beside the values
In assay [1] the target is Protein translocase subunit SecA (Escherichia coli (strain K12)) (UniProt P10408). The experiment in a line: Assay to Identify E. coli SecA ATPase Inhibitors. It is filed as functional. Conditions: 30 µM.
Assay [2] has as its target T1, Ubiquitin-activating enzyme e1, putative (Leishmania donovani (strain BPK282A1)) (UniProt E9BSI1).
T1 sequence (whole entry): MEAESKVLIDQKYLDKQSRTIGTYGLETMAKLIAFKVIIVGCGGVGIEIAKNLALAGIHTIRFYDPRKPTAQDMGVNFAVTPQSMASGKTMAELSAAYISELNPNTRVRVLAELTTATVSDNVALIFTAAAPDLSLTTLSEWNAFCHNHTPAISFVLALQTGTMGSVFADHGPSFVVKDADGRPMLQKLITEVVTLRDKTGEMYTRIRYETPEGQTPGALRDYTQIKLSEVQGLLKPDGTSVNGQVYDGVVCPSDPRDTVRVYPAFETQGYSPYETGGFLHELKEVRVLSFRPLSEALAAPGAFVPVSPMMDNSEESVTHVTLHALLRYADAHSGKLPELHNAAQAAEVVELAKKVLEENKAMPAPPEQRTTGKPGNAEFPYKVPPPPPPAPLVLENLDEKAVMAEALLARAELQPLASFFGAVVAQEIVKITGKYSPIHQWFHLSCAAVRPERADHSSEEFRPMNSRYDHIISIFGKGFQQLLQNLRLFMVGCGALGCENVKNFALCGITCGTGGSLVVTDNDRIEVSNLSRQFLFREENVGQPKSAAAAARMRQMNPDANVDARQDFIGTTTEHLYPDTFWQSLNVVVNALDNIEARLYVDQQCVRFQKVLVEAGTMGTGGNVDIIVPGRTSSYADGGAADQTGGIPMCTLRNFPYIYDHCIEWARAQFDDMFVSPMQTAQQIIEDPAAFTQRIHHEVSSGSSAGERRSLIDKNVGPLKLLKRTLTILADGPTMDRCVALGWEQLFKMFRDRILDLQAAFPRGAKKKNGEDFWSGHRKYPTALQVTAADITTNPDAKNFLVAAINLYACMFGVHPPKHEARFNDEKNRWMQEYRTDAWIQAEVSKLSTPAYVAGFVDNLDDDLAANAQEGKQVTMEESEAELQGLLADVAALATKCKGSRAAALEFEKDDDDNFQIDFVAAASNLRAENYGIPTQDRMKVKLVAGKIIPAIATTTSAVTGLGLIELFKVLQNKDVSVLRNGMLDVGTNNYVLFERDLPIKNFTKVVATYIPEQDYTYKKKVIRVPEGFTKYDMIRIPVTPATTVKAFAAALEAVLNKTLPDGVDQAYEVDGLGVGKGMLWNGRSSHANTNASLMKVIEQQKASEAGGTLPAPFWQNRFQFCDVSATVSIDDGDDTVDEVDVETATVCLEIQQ
The experiment in a line: Leishmania donovani Ubiquitin Activating Enzyme (LdE1). The assay is classed as functional. The settings on record: 30 µM.

Assay [3] addresses AMP-activated protein kinase, AMPK (Homo sapiens) (UniProt P54646+O43741+P54619+Q9UGJ0+Q9Y478+Q13131+Q9UGI9). Briefly: AMP-dependent Kinase enzyme assay. An in vitro enzyme assay that detects ADP turnover that is directly proportional to AMPK activity. This uses naive AMPK that is activated during the assay with MK-8722. It is filed as functional. The settings on record: 30 µM.

The target of assay [4] is Sialic acid-binding Ig-like lectin 9 (Homo sapiens) (UniProt Q9Y336). The experiment in a line: Hs-Siglec9 ALPHAscreen SOP 20170721. Conditions: 10 µM. A general note: In Alpha technology, singlet oxygen from a donor bead excites a nearby acceptor bead.
Sialic acid-binding Ig-like lectin 9 (Homo sapiens), sequence (Q9Y336 whole entry): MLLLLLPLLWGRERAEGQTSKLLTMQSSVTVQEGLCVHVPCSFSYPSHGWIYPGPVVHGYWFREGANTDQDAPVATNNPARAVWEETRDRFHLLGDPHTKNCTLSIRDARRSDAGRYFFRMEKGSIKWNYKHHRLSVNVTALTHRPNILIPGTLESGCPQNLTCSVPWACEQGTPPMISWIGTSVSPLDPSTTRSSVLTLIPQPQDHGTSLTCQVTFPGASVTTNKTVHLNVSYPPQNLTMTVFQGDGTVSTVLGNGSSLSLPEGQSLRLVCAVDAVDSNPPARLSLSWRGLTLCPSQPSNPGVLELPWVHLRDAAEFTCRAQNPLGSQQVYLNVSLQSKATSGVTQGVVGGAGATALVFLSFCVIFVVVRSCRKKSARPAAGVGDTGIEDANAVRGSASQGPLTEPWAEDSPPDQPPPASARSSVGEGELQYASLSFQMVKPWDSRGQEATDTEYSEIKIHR
The test system of another assay is Trypanosoma cruzi. Briefly: Trypanosoma cruzi phosphomannomutase and mannose-1-phosphate guanylyltransferase assay. It is filed as functional. The settings on record: 10 µM.
Assay [5] deals with T2, Arginase-2, mitochondrial (Homo sapiens) (UniProt P78540).
T2 sequence (whole entry): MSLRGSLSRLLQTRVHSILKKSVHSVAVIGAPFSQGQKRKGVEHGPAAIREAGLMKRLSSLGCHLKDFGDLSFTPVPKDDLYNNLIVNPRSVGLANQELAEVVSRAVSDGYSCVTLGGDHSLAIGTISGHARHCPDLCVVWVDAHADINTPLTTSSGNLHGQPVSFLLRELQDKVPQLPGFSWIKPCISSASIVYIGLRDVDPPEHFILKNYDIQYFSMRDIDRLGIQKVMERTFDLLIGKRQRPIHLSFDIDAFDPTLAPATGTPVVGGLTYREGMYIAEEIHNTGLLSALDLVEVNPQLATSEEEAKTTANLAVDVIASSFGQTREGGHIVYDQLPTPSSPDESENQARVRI
The experiment in a line: in vitro enzyme assay to detect the production of urea directly proportional to the activity of Arginase II. Further: in the data most compounds retested in dose-response had high values. It is filed as functional. The settings on record: 33.3 µM.

For assay [6], the target named is T3, Proteasome subunit beta (Trypanosoma cruzi) (UniProt O96673).
T3 sequence (whole entry): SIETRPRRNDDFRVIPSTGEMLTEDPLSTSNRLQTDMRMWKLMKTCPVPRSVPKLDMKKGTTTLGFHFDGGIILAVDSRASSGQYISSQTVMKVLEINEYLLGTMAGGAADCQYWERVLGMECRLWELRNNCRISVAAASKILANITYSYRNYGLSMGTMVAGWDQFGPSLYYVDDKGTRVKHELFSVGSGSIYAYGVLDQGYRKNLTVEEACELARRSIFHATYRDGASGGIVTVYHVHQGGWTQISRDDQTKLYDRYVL
Briefly: Trypanosoma cruzi proteasome chymotrypsin-like activity (TcProtChymo) assay. Further: in the data most compounds retested in dose-response had high values. The assay is classed as functional. Conditions: 9.37 µM.

Another assay is filed under the species Homo sapiens. Briefly: To identify inhibition of the IFN signalling (Jak-Stat) pathway via expression of an eGFP reporter gene under the control of an IFN-stimulated response element (ISRE) containing MxA promoter. The assay is classed as functional. The settings on record: 30 µM.
Assay [7] concerns the target T4, Tyrosyl-tRNA synthetase, putative (Trypanosoma cruzi (strain CL Brener)) (UniProt Q4DSP6).
T4 sequence (whole entry): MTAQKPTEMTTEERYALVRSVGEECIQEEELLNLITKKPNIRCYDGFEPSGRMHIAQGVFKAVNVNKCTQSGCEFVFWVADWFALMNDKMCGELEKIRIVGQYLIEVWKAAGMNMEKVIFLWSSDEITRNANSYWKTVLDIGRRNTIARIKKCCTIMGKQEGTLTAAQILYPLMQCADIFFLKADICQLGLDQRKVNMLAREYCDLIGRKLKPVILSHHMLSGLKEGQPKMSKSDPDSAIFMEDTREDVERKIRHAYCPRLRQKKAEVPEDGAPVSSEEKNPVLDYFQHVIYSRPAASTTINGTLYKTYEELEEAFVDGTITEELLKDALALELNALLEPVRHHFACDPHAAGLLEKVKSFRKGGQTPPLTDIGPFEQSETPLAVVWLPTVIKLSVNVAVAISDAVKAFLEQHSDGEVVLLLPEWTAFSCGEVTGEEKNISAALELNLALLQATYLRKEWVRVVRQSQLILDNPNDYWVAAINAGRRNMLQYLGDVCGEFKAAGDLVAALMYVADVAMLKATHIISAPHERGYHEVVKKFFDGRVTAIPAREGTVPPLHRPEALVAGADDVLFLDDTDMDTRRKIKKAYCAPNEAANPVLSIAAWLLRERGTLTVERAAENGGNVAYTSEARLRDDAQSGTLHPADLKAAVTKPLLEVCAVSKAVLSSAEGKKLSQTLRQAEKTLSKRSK
Briefly: Trypanosoma cruzi tyrosyl tRNA synthetase (TcYRS) _High Tyrosine SOP. Further: in the data most compounds retested in dose-response had high values. It is filed as functional. Conditions: 30 µM.

Assay [8] deals with T4, Tyrosyl-tRNA synthetase, putative (Trypanosoma cruzi (strain CL Brener)). Briefly: Trypanosoma cruzi tyrosyl tRNA synthetase (TcYRS) SOP. The assay is classed as functional. Conditions: 30 µM.
The target of assay [9] is Chromo domain-containing protein 1 (Saccharomyces cerevisiae (strain ATCC 204508 / S288c) (Baker's yeast)) (UniProt P32657). Briefly: ScCHD-1 Enzyme Inhibition Assay. Further: in the data most compounds retested in dose-response had high values. It is filed as functional. Conditions: 30 µM.
Chromo domain-containing protein 1 (Saccharomyces cerevisiae (strain ATCC 204508 / S288c) (Baker's yeast)), sequence (P32657 whole entry, the tested form may be a part): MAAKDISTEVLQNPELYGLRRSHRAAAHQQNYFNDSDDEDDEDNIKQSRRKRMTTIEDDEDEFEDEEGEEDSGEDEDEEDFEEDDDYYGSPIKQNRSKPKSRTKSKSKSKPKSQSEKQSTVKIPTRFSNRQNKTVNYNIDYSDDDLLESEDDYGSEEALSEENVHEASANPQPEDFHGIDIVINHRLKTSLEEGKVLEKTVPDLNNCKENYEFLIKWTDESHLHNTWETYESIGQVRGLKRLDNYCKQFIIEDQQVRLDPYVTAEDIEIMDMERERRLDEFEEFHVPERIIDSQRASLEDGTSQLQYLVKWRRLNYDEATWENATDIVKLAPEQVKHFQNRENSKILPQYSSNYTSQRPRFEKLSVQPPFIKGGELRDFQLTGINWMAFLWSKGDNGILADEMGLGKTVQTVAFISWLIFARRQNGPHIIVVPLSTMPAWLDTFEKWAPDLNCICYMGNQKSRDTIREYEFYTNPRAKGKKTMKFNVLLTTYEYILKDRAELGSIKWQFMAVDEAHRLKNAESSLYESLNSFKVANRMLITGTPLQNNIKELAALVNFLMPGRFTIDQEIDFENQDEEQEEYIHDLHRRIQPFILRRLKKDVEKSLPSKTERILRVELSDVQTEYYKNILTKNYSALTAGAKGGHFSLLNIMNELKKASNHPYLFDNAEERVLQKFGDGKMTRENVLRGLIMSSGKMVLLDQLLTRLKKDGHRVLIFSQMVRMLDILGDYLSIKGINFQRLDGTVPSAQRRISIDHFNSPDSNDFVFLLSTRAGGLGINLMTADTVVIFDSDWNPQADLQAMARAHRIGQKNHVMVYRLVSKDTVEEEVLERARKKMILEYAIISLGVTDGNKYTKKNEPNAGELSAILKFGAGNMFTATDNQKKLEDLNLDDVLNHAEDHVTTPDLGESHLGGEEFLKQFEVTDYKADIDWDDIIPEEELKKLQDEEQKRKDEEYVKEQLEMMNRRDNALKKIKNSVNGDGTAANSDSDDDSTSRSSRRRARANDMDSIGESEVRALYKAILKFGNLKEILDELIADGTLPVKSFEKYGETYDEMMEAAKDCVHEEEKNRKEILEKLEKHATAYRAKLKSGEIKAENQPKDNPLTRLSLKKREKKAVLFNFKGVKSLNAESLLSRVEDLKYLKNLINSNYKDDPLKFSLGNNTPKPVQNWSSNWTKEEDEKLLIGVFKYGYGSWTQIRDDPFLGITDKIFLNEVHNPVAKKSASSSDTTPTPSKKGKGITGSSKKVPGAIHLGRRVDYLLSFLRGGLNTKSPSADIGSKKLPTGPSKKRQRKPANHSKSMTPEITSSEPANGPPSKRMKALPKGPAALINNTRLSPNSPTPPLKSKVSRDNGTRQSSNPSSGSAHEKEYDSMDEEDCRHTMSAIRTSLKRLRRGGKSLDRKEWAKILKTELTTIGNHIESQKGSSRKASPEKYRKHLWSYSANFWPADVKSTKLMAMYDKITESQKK

SMILES strings stand for the structures. For some of these results: Entries with a potency or affinity are not part of this list.

Protein translocase subunit SecA (Escherichia coli (strain K12)), sequence (P10408 whole entry): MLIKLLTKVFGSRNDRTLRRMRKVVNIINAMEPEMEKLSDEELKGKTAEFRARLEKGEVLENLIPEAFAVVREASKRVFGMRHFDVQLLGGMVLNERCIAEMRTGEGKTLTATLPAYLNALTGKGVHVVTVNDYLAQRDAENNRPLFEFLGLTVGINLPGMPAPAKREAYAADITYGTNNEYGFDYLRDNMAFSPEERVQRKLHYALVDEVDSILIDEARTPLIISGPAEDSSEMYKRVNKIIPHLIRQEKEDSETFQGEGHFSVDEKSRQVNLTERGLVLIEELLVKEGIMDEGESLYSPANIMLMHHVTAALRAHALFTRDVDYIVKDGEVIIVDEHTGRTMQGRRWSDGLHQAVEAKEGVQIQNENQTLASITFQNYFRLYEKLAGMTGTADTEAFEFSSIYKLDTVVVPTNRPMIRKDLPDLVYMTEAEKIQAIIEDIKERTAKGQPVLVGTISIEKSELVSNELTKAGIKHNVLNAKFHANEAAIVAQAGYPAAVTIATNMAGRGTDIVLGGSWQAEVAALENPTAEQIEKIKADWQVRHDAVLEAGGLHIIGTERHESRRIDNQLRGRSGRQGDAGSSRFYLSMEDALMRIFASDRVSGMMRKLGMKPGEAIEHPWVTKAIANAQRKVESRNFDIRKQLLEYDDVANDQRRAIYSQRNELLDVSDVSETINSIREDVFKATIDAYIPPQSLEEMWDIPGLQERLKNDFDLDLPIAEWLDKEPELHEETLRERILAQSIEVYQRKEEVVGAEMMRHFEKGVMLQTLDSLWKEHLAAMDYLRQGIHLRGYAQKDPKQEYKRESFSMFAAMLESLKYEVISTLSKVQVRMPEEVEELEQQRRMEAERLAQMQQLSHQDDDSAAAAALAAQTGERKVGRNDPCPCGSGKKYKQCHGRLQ

For `CN(CC1CC1)C(=O)CN(Cc1cccc(O)c1)C1CCC(O)CC1` (stereo not drawn), the Percent Effect is -0.997% in assay [1]; -2.7% in assay [2]; -5.33% in assay [3]; 8.92% in [4]; 1.07% with Trypanosoma cruzi; 24.6% in assay [5]. Further, the Percent Effect turned out to be 11.1% in assay [6]; 12% in the assay filed under Homo sapiens; 0% in assay [7]; 1.24% in [8]; 0.446% in [9].

`COCCN1CC[C@@H]2O[C@@H](COCC(=O)N3CCCC3)CC[C@@H]21`: the Percent Effect was -3.65% in assay [1]; 5.48% in [2]; -6.36% in [3]; 2.85% in assay [4]; 7.94% in the assay with Trypanosoma cruzi; -3.99% in assay [5]. Moreover, the Percent Effect in assay [6] is 3.85%; in the assay listed under Homo sapiens it was -31.2%; in assay [7] it was 7.29%; in assay [8], 13.6%; in assay [9], -5.05%.

For `CC(NCC1=Cc2cc(Cl)ccc2OC1)c1nnc2n1CCCC2` (stereo not drawn), the Percent Effect in assay [1] was -3.07%; in assay [2], -2.7%; in [3], 3.91%; in assay [4] it was 2.75%; in the assay on Trypanosoma cruzi, -0.195%; in [5] it was 1.67%. Besides, the Percent Effect was 9.38% in assay [6]; -10.3% in the assay filed under Homo sapiens; 4.95% in assay [7]; 1.22% in [8]; -3.29% in assay [9].

For `O=C(c1ccc(-n2cccn2)nc1)N1CCC(Nc2cccnn2)CC1`, the Percent Effect is -8.1% in assay [1]; 10.4% in [2]; 4.61% in [3]; 12.7% in assay [4]; 1.47% in the assay on Trypanosoma cruzi; 0.632% in assay [5]. Also, the Percent Effect in assay [6] was 12.8%; in the assay listed under Homo sapiens, 5.75%; in [7] it was 6.67%; in assay [8] it was 9.41%; in assay [9], -8.74%.

Turning to `CCN(CC1CCCO1)C(=O)Nc1cc(C(=O)OC)ccc1F` (stereo not drawn), the Percent Effect was -2.67% in [1]; 7.59% in assay [2]; 1.58% in assay [3]; 13.4% in assay [4]; -1.98% with Trypanosoma cruzi; 1.9% in assay [5]. The Percent Effect in assay [6] was 2.21%; in the assay filed under Homo sapiens, 0.11%; in assay [7], 3.45%; in assay [8], 8.86%; in [9], -8.28%.

Regarding `CNCC(=O)N1CCC(c2ccnc(Nc3ccc(C)cn3)n2)C1` (stereo not drawn), the Percent Effect in assay [1] was -7.25%; in assay [2], 17.6%; in assay [3], 1.51%; in assay [4], 1.04%; in the assay on Trypanosoma cruzi it was 2.37%; in assay [5], -4.87%. Also, the Percent Effect in assay [6] was 17.9%; in the assay listed under Homo sapiens it was -13.7%; in assay [7] it was 8.6%; in assay [8] it was 19.5%; in assay [9] it was -16.1%.

On to `COc1cccc(S(=O)(=O)CCN2CCCCC2)c1`, for which the Percent Effect in assay [1] is -3.72%; in assay [2], 8%; in assay [3] it was -7.74%; in [4], 6.82%; with Trypanosoma cruzi, -5.94%; in assay [5], 1.56%. Further, the Percent Effect is 22% in assay [6]; 20% in the assay listed under Homo sapiens; 2.73% in assay [7]; 8.64% in assay [8]; -9.16% in assay [9].

On to `COc1cc(C(=O)Nc2c(C)noc2C)ccc1C`, for which the Percent Effect was -3.57% in assay [1]; 17.7% in [2]; 2.44% in assay [3]; 6.13% in assay [4]; 3.87% with Trypanosoma cruzi; -4.56% in [5]. Moreover, the Percent Effect in assay [6] was 1.88%; in the assay filed under Homo sapiens, 18.6%; in assay [7], 4.43%; in assay [8], 16.5%; in assay [9], -5.84%.
